# Bioassay records: PubChem BioAssay, National Center for Advancing Translational Sciences (NCATS)
# Rows were chosen to be rich in hits. Some 12% of all compounds tested hit in one or more screens of this group.
# AMA1-RON2 inh = AMA1-RON2 (P. falciparum) interaction inhibition | 360,000 compounds, 0.2% hits | AlphaScreen AMA1-biotinylated RON2 peptide binding | AID 720542 | Potency, µM (highest dose often 58.2 µM), without a hit: at the highest dose activity change, negative = inhibition, usual class: inhibitors;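 also: 0% = vehicle wells and -100% = peptide control; nearly all actives have a fitted effect of over 45% in size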
#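 AMA1 (3D7) with his tag at 25 nM final met compounds first, then biotinylated RON2 peptide at 25 nM; detection used donor plus acceptor beads, 10 µg/mL apiece, read by AlphaScreen after 30 min at room temperature.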
# HCV inh = blocks hepatitis C virus; Huh7.5.1 HCVcc-Cre infection, luciferase reporter, 44 h; Potency, µM (doses to about 41.8 µM), inactives show top-dose activity change, negative = inhibition, hits mostly inhibitors; 340,000 compounds, 3.4% hits; AID 651820; also: % is scaled to controls: 0 for no effect and ±100 for the full control effect
#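 Reporter virus HCVcc-Cre (~0.5 moi) infects cells exposed to compound; seeding density 1,000 cells/well with 4 h settling beforehand. Luminescence, 15 sec read, taken 44 h post-infection following a 15 min RT substrate incubation.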
# NS1 inh = influenza NS1 inhibition | Potency, µM (highest dose often 46.1 µM), for inactives: at the top dose activity, positive = more growth | 270,000 compounds, 0.4% hits | AID 2326; calls by dose curve; also: actives are rising curves; nearly all actives have a fitted effect of over 50% in size
#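 A cell-based growth assay was used: compounds that relieve NS1-induced slow growth of budding yeast raise OD600. Assay medium was yeast nitrogen base with ammonium sulphate and -URA supplement, pH 6.0, with 2% galactose.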
# Pf growth 96h = P. falciparum growth inhibition at 96 hour, primary screen for plastid delayed-death inhibitors. P. falciparum luciferase reporter growth, 96 h. Potency, µM (highest dose often 28.7 µM), for inactives: top-dose activity change, negative = inhibition, actives largely listed as inhibitors. 320,000 compounds, 6.9% hits; also: % is scaled to controls: 0 for no effect and ±100 for the full control effect
#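 P. falciparum expressing integrated firefly luciferase, in erythrocytes at 2% hematocrit, 0.05% parasitemia, incubated with compounds 96 h at 37 C, 5% CO2. Growth inhibition read as loss of luminescence; two-generation exposure targets delayed-death apicoplast inhibitors.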
# SARS PLP yeast = blocks SARS-CoV papain-like protease in a yeast assay; Potency, µM (titrated, usually from 32.9 µM), inactives show at the top dose activity, positive = growth rescue, most hits filed as activators; AID 485353; S. cerevisiae expressing SARS-CoV PLpro, growth rescue; 330,000 compounds, 0.19% hits; calls by dose curve; also: 0% is about no effect; nearly all actives have a fitted effect of over 55% in size
# Pf growth 48h = P. falciparum growth inhibition at 48 hours (one generation); P. falciparum luciferase growth in erythrocytes, 48 h; Potency, µM (highest dose often 28.7 µM), for the others: at the highest dose activity change, negative = inhibition, most hits filed as inhibitors; 310,000 compounds, 5.9% hits; also: % is scaled to controls: 0 for no effect and ±100 for the full control effect
#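 A one-generation exposure of luciferase-tagged malaria parasites in RPMI 1640/Albumax erythrocyte culture, 37 C and 5% CO2. Inhibition is inferred from decreased luminescence after adding detection reagent.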
# Active calls of the source: *; i = inactive; ? = inconclusive; · = no result given; [ ] = remark or other dose. Unless noted, calls follow the shape of the dose curve; as a rule, active = well fitted curve in the direction sought with a large enough effect; inconclusive = small, poorly fitted or top-dose-only effect, or another doubt; inactive = no such curve, though single readings can be large; an effect the other way counts as inactive or inconclusive. Potency is read from the fitted curve at half-maximal effect.
SMILES,AMA1-RON2 inh,HCV inh,NS1 inh,Pf growth 96h,SARS PLP yeast,Pf growth 48h
O=C(CSc1ccc(S(=O)(=O)N2CCOCC2)cn1)Nc1ccc(F)c(F)c1,9.3%,6.31µM*,·,?,-3.7%,-18.3%
CC(=O)Nc1ccc(OC(=O)c2cc3ccccc3oc2=O)cc1,1.1%,4.6%,5.7%,11.7µM*,2.0%,18.9%
Cc1ccc(Cn2ncc3c(N4CCN(c5ccccc5C)CC4)ncnc32)cc1,-6.4%,?,-53.4%,?,-15.9%,13.1µM*
O=C1/C(=C/c2ccccc2F)SC(=S)N1CC(=O)N1CCCCC1c1cccnc1 (centres undefined),-9.0%,?,-72.0%,14.7µM*,-6.1%,-6.9%
CN(C)CCC=C1c2ccccc2CCc2ccccc21,-12.2%,?,-5.9%,?,-41.0%,14.7µM*
COc1ccc(Cl)cc1NC(=O)C(C)N(C)Cc1ccc(C(F)(F)F)cc1 (centres undefined),-10.2%,14.1µM*,2.4%,2.08µM*,-3.2%,7.38µM*
CC(c1ccccc1F)n1cc(C(=O)NCCCc2nc3ccccc3[nH]2)nn1 (centres undefined),2.7%,5.2%,0.6%,39.7%,-0.7%,-14.0%
CCCn1nc(C(=O)NNC(=O)CSC(C)C(=O)Nc2cc(C)on2)c2ccccc2c1=O (centres undefined),93.6%,8.3%,8.6%,-0.3%,-2.2%,-1.0%
Cn1ccnc1SCC(=O)Nc1ccc(F)c([N+](=O)[O-])c1,-0.5%,4.0%,·,?,-2.1%,-4.1%
O=C(CSc1ncnc2ccccc12)Nc1cc(S(=O)(=O)N2CCCCC2)ccc1Cl,-16.1%,10µM*,12.4%,?,-1.0%,?
CCCOc1ccc(CCC(=O)N/N=C/c2ccc([N+](=O)[O-])o2)cc1,51.5%,?,-0.3%,11.7µM*,-3.3%,?
CCOc1ccc(C(=O)Nc2cccc(C(C)=O)c2)cc1[N+](=O)[O-],-0.2%,?,-2.3%,138.1%,0.1%,-3.9%
N#Cc1c(N2CCCCC2)nc(N2CCCCC2)c2c1CCN(Cc1ccccc1)C2,-13.2%,?,-4.8%,97.9%,-1.3%,3.7µM*
NS(=O)(=O)c1ccc(Nc2nc3ccccc3nc2NS(=O)(=O)c2cccc([N+](=O)[O-])c2)cc1,-2.4%,30.6%,-16.8%,0.7%,1.9%,-15.6%
N#Cc1c(Cl)nc(Cl)c2c1CCN(Cc1ccccc1)C2,-22.9%,?,-3.9%,?,2.2%,-16.0%
COc1cc(OC)cc(-c2sc3ccc(OC)cc3c2C#CC(C)(C)O)c1,2.5%,?,·,?,1.9%,?
CCc1noc(C)c1C(=O)Nc1cc(Cl)ccc1N1CCOCC1,2.0%,?,·,-12.6%,-11.3%,?
COc1cc2c(cc1OC)C(C)N(C(=O)c1cc3c(C)cc(C)cc3[nH]1)CC2 (centres undefined),-11.3%,22.4µM*,-26.5%,13.1µM*,-6.4%,10.4µM*
Cc1ccc(N(Cc2ccccc2)C(=O)c2cc(S(=O)(=O)N3CCOCC3)ccc2Cl)cc1,-14.0%,?,·,13.1µM*,6.7%,?
COc1cccc(C2(O)C(=O)Nc3ccccc32)c1 (centres undefined),14.4%,?,3.6%,25.8%,-1.9%,-18.2%
CN(C)CCC=C1c2ccccc2C(C)(C)c2ccccc21,·,·,·,6.75µM*,·,?
O=[N+]([O-])C(/C=C(\Cl)[N+](=O)[O-])=C1N(Cc2ccc(Cl)nc2)CCN1Cc1ccc(Cl)nc1,-2.7%,?,-6.6%,6.57µM*,2.5%,2.33µM*
CCOC(=O)CC1(CC(=O)OCC)NC(=O)c2c(C)sc(C(=O)OCC)c2N1,-12.5%,-17.0%,1.2%,3.7µM*,10.5%,-4.7%
O=C(CSC1=NCCN1)NC(c1ccccc1)c1ccccc1,1.5%,10µM*,·,-20.1%,-0.9%,?
C[C@H](Br)C(=O)c1ccc2cc(Br)c3ccccc3c2c1,·,·,-7.2%,·,·,·
SMILES,AMA1-RON2 inh,HCV inh,NS1 inh,Pf growth 96h,SARS PLP yeast,Pf growth 48h
Cc1cc2oc(=O)cc(-c3cc4ccccc4o3)c2cc1O,-28.3%,?,-15.6%,2.62µM*,8.2%,7.38µM*
CCC(=O)NCCc1nc2cc(NC(=O)c3ccc(F)cc3)ccc2n1C,-0.3%,4.4%,-0.3%,203.9%,-0.5%,-19.5%[0.00184 µM]
CC(C)Cn1c(SCC(=O)c2ccc(Cl)s2)nnc1-c1ccco1,-13.5%,-16.0%,-51.7%,11.7µM*,-8.0%,·
O=C(CN1CCN(c2ccccn2)CC1)N1c2ccccc2Sc2ccc(C(F)(F)F)cc21,?,?,-145.2%,·,-11.5%,4.65µM*
Cn1c(=O)c(=O)n(C)c2cc(N3CCCCC3)c(NS(=O)(=O)c3ccc([N+](=O)[O-])cc3)cc21,-8.7%,2.1%,0.5%,9.9%,2.6%,-13.4%
CCN(CC(=O)Nc1c(F)cccc1F)C(=O)c1cccnc1Sc1ccccc1,-12.1%,?,·,38.6%,5.4%,20.9%
CC1=Nc2cc(C(=O)N3CCCC3)ccc2Sc2ccc(C)cc21,-7.7%,0.9%,9.7%,?,-1.4%,9.28µM*
CC(=O)[C@]1(O)Cc2c(O)c3c(c(O)c2[C@@H](O[C@H]2C[C@H](N)[C@H](O)[C@H](C)O2)C1)C(=O)c1c(O)cccc1C3=O,·,·,·,1.51µM*,·,2.39µM*
CC(C)NC(=O)NC(=O)COC(=O)Cc1c(F)cccc1Cl,3.3%,7.5%,·,6.0%,1.2%,-5.9%
CCCS(=O)(=O)N1CCCC(C(=O)NC2CCCC(C)C2C)C1 (centres undefined),-1.3%,10.3%,-1.2%,?,-2.1%,8.4%
COc1cc(C(=S)N2CCOCC2)cc(OC)c1OS(=O)(=O)c1ccc(Cl)cc1,1.0%,-2.9%,9.3%,10.4µM*,2.3%,?
COc1ccc(CCN2CC(C(=O)NCCc3cnn(C)c3)CCC2=O)cc1 (centres undefined),21.2%,29.6%,0.0%,15.5%,6.2%,29.1%
CCOC(=O)C1C(=O)CC(C)(O)C(C(=O)OCC)C1c1cccc(OC(F)(F)C(F)F)c1 (centres undefined),-1.2%,0.4%,?,?,0.0%,10.4µM*
COc1ccc(S(=O)(=O)N2CN3CCN(C3)C2)cc1OC,69.5%,14.7%,8.1%,8.7%,-2.1%,-4.9%
COCCN(C(=O)COC(=O)CC1CCCCC1)c1c(N)n(Cc2ccccc2)c(=O)[nH]c1=O,0.0%,9.8%,14.0%,?,3.7%,?
CCCCCOP(=O)(c1ccccc1)c1ccccc1,16.2%,-11.9%,-4.7%,9.28µM*,-0.9%,11.7µM*
COc1cccc(-c2nc(CS(=O)(=O)CC(=O)NCCC(C)C)c(C)o2)c1,-8.4%,?,-11.8%,25.5%,20.9%,0.0%
